Measurements as given in PubChem BioAssay (NCATS).
Records with an inconclusive call do not appear. Activity calls are given as the source filed them. Unless noted, the call rests on the fitted dose curve; in most records, active means well fitted curve in the direction sought with a large enough effect; inconclusive means small, poorly fitted or top-dose-only effect, or another doubt; inactive means no such curve, though single readings can be large; an effect the other way counts as inactive or inconclusive.

How the values were obtained:
[1] = biological target: D(1A) dopamine receptor (Homo sapiens) (UniProt P21728); test: HTS Assay for Allosteric Agonists of the Human D1 Dopamine Receptor: Primary Screen for Antagonists (AID 488983);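 further: calcium flux response to an EC80 dopamine challenge measured with no-wash dye; nearly all actives have a fitted effect of over 65% in size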; further: potency means the concentration at half of the fitted maximal effect
How it was run: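 Screening of inducible HEK293 T-REx D1 cells: compound first, EC80 dopamine 180 s later, each phase read kinetically for calcium over 180 s.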

[2] = biological target: ATPase family AAA domain-containing protein 5 (Homo sapiens) (UniProt Q96QE3); test: Validation screen for small molecules that inhibit ELG1-dependent DNA repair in human embryonic kidney (HEK293T) cells expressing luciferase-tagged ELG1 (AID 493107);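 further: cells co-treated with the DNA-damaging agent 5-fluorouridine alongside compound; series mostly up to about 46 µM; on the % scale 0 is the no-effect control and ±100 the full control effect; inhibitors lower the ELG1-luciferase luminescence signal; nearly all actives have a fitted effect of over 70% in size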
How it was run: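 Quantitative HTS in HEK293T cells carrying luciferase-tagged ELG1, stimulated with 5-fluorouridine alongside compound for 16 hr. Loss of luciferase signal marks inhibition of ELG1 response.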

[3] = Nrf2 qHTS screen for inhibitors: Validation (AID 493153; active means well fitted inhibition curve with a large enough effect in the main read-out, with a control signal flat, not every such curve was filed as active); details: Potency: luciferase luminescence; viability change: measured here: cytotoxicity max response
How it was run: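 Dose-response validation uses reporter A549 cells with firefly luciferase under an antioxidant response element. Compounds stay on cells 18-24 h at 37°C, and luminescence indicates Nrf2-driven transcription.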

[4] = qHTS for Inhibitors of Cell Surface uPA Generation: Validation Assay (AID 493164);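 further: RAW 264.7 macrophage cells exposed to compound for 18 h; 0% is about no effect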
How it was run: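 RAW 264.7, 4000 cells/well, o/n plating; cpd 7-pt 1:5 dilution 2.45 nM–38.3 uM final; 18 h, 37 C/5% CO2; ATP-Lite, 5 s luminescence exposure.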

[5] = biological target: Phosphoglycerate kinase, glycosomal (Trypanosoma brucei brucei) (UniProt P07378); test: qHTS Validation Assay to Find Inhibitors of Phosphoglycerate Kinase (AID 504547);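 further: control wells lack PGK and mark full inhibition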
How it was run: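 Inhibition of the enzyme is judged by a Kinase-Glo Plus luminescent signal following a one-hour incubation at room temperature. Because 1,3-BPG is unstable, it is made in situ by GAPDH at 100nM final; no-PGK wells define the baseline.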

[6] = biological target: phosphoglycerate mutase (Leishmania major) (UniProt Q4Q090); test: qHTS Validation Assay to Find Inhibitors of Phosphoglycerate Mutase (AID 504548); details: Potency: inhibition qHTS; further: series mostly up to about 58 µM; on the % scale 0 is the no-effect control and ±100 the full control effect
How it was run: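 Luminescent end-point read-out via Kinase-GloPlus after a 10-minute development. Reaction: 1.25nM Leishmania major PGAM with substrate and compound, 45 minutes at room temperature in TEA buffer (pH 7.6) with MgCl2 and Tween-20.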

[7] = qHTS for Inhibitors of ATXN expression: Validation (AID 588378); further: series mostly up to about 57 µM; on the % scale 0 is the no-effect control and ±100 the full control effect; nearly all actives have a fitted effect of over 75% in size
How it was run: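 Luciferase luminescence (Bright-Glo) from an ATXN2-FFLuc HEK293 line after 24 h compound exposure at 37 °C, preceded by a CellTiter-Fluor fluorescence viability read. Serial dilutions of a reference ATXN2 inhibitor and a luciferase inhibitor served as controls.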

[8] = Validation screen for small molecules that induce genotoxicity in human embryonic kidney (HEK293T) cells expressing luciferase-tagged ELG1 (AID 493106); further: potency means the concentration at half of the fitted maximal effect
How it was run: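 Reporter-gene quantitative HTS in HEK293T cells carrying luciferase-tagged ELG1, whose level climbs under genotoxic stress. Compound exposure lasts 16 hr at 37 °C before luciferase detection.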

[9] = biological target: Thyrotropin-releasing hormone receptor (Homo sapiens) (UniProt P34981); test: qHTS for Small Molecule Agonists and Allosteric Enhancers of Human TRH Receptor: Validation Screen for Agonists (AID 493127;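 active means calcium activation more than 3 SD above the typical response in the agonist read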;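 further: intracellular calcium rise by fluo-8 fluorescence before TRH EC20 addition; 0% is about no effect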); details: TRH receptor agonist cell assay; at 2 µM; stronger effect = higher value
How it was run: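 Gq-coupled calcium mobilization in TRHR cells after compound addition, monitored kinetically with fluo-8 dye on an FDSS reader.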

[10] = Validation screen for small molecules that induce DNA re-replication in SW480 colon adenocarcinoma cells (AID 504364); further: 0% is about no effect
How it was run: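 Cells are treated 48 hr with test compound, stained 40 min with Hoechst at 37 C, and scanned for nuclear fluorescence; compounds inducing re-replication increase nuclei with elevated intensity.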

[11] = biological target: DNA dC->dU-editing enzyme APOBEC-3G (Homo sapiens) (UniProt Q9HC16); test: qHTS for inhibitors of Vif-A3G interactions: Validation (AID 588379); further: 0% is about no effect
How it was run: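 HeLa cells stably expressing Vif and A3G-eYFP, 700 cells/well, incubated overnight at 37 deg C, then exposed to compound overnight at 37 deg C. Inhibition of Vif-mediated degradation read as increased yellow fluorescence (Ex 488/Em 500-530) by laser-scanning cytometry.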

[12] = biological target: Bile acid receptor (Homo sapiens) (UniProt Q96RI1); test: qHTS assay for small molecule antagonists of farnesoid X receptor signaling (AID 588526; calls by dose curve; further: on the % scale 0 is the no-effect control and ±100 the full control effect)
How it was run: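 Beta-lactamase reporter antagonist mode: HEK293T FXR-UAS-bla cells, titrated compound, CDCA stimulation, 16 h 37 C, CCF4 dye 2 h RT. Data normalized to CDCA 50 uM and DMSO; Hill-fit IC50.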

[13] = biological target: Glucocorticoid receptor (Homo sapiens) (UniProt P04150); test: qHTS assay for small molecule agonists of glucocorticoid receptor signaling (AID 588532; active means well fitted curve in the direction sought with a large enough effect in the signal ratio, with a control signal flat; the % refers to the signal ratio;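 further: 100% = dexamethasone at 0.1 µM and 0% = DMSO only wells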); details: HeLa MMTV-bla, beta-lactamase ratio, agonist, 18 h; stronger effect = higher value; percent of dexamethasone control, DMSO zero
How it was run: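 Quantitative HTS using CellSensor MMTV-bla HeLa cells in charcoal/dextran-treated serum; compounds tested up to 92 uM. After 18 h at 37 C, CCF4 dye reported reporter induction.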

[14] = biological target: ATP-dependent 6-phosphofructokinase (Trypanosoma brucei brucei) (UniProt O15648); test: qHTS Assay to Find Inhibitors of T. brucei phosphofructokinase: hit validation (AID 492961);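 further: luminescence reports ADP formed as PFK phosphorylates fructose-6-phosphate with ATP; series mostly up to about 51 µM; on the % scale 0 is the no-effect control and ±100 the full control effect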
How it was run: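 In this biochemical qHTS validation, titrated compounds were tested against 1.25 nM PFK with 0.1 mM ATP and 0.5 mM F6P. Percent activity came from controls lacking or containing enzyme.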

[15] = biological target: Peptidyl-prolyl cis-trans isomerase NIMA-interacting 1 (Homo sapiens) (UniProt Q13526); test: qHTS Validation Assay to Find Inhibitors of Pin1 (AID 504536; active means well fitted inhibition curve with a large enough effect in the polarisation, with a control signal flat, not every such curve was filed as active; the % refers to the polarisation;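 further: 0% = full Pin1 enzyme wells and -100% = no-enzyme wells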)
How it was run: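 Fluorescence polarization competition: compounds (titration) displace HiFluor-488-labeled Pin1-1b peptide from Pin1 (0.3 uM final) in pH 7.5 HEPES buffer with DTT, 10 min at room temperature; %Activity normalized to no-enzyme wells, curves fitted.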

[16] = biological target: Ubiquitin carboxyl-terminal hydrolase 1 (Homo sapiens) (UniProt O94782); test: Inhibitors of USP1/UAF1: Pilot qHTS (AID 504865);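 further: rhodamine fluorescence freed from ubiquitin-rhodamine substrate followed over time; top concentration of the series differs between compounds; on the % scale 0 is the no-effect control and ±100 the full control effect; nearly all actives have a fitted effect of over 35% in size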
How it was run: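 Deubiquitinase activity followed as kinetic rhodamine fluorescence release from 150 nM Ub-Rho. 1 nM USP1/UAF1 with compound, after 15 min room-temperature preincubation, in HEPES pH 7.8 buffer containing TCEP, EDTA, BSA and Tween-20.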

Chain of phosphoglycerate mutase (Leishmania major) (Q4Q090 1-553): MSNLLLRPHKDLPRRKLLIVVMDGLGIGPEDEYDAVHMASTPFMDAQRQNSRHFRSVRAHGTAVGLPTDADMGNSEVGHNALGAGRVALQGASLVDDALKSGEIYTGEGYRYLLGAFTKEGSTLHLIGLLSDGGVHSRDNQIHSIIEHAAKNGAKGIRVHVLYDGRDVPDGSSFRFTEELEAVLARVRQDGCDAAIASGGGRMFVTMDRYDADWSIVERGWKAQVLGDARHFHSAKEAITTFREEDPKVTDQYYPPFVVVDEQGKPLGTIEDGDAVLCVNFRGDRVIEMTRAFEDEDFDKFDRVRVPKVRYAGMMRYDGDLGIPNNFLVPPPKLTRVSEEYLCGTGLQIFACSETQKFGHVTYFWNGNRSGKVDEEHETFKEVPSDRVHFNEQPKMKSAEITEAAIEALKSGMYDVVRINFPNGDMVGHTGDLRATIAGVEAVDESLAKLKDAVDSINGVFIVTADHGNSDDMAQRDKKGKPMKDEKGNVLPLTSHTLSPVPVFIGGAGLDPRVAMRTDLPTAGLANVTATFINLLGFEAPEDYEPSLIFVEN
Chain of ATP-dependent 6-phosphofructokinase (Trypanosoma brucei brucei) (O15648 whole entry, looked up): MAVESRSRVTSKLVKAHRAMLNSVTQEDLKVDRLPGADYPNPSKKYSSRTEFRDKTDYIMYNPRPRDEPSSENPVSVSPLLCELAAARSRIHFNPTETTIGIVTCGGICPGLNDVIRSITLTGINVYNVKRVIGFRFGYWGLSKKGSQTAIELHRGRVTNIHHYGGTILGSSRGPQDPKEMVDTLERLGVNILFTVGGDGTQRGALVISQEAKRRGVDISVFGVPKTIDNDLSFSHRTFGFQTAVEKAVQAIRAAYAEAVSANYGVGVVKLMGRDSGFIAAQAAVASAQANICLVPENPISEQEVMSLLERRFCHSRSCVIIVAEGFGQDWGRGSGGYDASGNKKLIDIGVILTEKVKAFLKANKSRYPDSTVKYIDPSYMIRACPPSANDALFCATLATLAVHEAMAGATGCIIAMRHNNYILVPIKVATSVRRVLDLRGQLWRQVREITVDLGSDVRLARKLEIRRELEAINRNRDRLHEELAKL
Chain of Peptidyl-prolyl cis-trans isomerase NIMA-interacting 1 (Homo sapiens) (Q13526 whole entry, looked up): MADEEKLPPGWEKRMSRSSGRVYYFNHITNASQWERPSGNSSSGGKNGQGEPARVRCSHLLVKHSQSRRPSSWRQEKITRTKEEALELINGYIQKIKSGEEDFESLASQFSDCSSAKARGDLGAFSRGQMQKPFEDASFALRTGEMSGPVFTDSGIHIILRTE
Chain of DNA dC->dU-editing enzyme APOBEC-3G (Homo sapiens) (Q9HC16 whole entry, looked up): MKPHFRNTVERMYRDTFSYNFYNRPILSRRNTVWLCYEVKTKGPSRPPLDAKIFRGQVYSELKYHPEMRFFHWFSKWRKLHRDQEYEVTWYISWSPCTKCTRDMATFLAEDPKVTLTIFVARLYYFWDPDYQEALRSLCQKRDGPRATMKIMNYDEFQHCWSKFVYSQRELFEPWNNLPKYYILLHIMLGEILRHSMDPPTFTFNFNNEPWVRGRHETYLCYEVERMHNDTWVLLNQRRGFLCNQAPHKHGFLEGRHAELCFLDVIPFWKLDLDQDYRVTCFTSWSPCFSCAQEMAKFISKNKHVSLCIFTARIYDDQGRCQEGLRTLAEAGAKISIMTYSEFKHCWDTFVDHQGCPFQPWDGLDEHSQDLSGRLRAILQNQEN
Chain of ATPase family AAA domain-containing protein 5 (Homo sapiens) (Q96QE3 whole entry, looked up, the tested form may be a part): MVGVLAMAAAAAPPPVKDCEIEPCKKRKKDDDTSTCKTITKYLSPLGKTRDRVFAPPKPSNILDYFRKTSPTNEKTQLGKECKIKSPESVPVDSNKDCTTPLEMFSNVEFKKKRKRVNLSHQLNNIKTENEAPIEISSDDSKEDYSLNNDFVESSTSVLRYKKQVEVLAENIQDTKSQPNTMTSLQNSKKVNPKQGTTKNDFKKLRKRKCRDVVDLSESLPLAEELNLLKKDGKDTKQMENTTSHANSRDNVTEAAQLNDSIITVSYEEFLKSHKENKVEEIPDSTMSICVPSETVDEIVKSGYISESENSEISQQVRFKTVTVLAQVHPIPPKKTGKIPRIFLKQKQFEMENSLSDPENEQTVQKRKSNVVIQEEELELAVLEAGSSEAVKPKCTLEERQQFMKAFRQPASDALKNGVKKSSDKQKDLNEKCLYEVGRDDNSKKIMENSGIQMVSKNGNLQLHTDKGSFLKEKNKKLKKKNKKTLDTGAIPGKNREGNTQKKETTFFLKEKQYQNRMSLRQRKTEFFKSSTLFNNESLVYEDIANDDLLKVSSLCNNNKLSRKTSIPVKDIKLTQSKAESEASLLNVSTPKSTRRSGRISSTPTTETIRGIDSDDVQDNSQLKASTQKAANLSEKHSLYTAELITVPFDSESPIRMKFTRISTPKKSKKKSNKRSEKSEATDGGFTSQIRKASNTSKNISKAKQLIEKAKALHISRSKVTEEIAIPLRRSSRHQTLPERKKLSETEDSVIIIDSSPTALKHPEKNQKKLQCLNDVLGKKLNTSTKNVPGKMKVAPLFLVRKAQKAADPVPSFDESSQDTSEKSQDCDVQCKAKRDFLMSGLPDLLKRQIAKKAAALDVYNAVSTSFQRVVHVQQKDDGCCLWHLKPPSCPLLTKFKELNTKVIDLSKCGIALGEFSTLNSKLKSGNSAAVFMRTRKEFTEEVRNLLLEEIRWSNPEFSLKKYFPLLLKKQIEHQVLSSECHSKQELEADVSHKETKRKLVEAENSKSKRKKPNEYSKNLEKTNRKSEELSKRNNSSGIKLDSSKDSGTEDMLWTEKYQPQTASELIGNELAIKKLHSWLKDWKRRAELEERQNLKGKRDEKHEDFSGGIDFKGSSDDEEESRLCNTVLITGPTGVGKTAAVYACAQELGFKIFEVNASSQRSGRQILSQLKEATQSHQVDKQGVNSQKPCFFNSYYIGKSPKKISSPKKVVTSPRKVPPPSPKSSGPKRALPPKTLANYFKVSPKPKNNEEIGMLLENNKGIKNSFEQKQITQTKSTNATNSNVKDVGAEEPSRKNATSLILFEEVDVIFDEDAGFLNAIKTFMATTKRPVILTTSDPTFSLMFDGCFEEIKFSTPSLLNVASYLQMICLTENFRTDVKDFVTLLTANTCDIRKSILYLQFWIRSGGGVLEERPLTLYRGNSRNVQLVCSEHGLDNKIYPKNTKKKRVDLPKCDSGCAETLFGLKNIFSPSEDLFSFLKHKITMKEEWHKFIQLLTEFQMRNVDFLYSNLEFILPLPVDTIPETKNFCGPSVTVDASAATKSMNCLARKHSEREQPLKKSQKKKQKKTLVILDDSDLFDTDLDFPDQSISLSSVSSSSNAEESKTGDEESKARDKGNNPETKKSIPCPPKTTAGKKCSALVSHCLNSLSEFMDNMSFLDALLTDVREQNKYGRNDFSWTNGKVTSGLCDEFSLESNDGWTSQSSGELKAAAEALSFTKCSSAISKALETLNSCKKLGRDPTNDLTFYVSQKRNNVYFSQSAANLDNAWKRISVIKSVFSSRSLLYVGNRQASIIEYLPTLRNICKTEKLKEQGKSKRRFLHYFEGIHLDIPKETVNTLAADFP
Chain of D(1A) dopamine receptor (Homo sapiens) (P21728 whole entry, looked up): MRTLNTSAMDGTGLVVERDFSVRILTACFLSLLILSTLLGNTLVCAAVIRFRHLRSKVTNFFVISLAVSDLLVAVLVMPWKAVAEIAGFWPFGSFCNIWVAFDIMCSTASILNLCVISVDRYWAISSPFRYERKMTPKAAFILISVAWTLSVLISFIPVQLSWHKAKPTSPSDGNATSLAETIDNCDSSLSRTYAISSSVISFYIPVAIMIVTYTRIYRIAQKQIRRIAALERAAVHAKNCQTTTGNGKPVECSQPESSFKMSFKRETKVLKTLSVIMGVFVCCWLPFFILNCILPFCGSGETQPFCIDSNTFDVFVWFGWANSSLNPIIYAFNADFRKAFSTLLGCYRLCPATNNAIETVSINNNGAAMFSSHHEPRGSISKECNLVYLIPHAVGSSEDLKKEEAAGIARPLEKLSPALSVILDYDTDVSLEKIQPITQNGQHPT
Chain of Ubiquitin carboxyl-terminal hydrolase 1 (Homo sapiens) (O94782 whole entry, looked up): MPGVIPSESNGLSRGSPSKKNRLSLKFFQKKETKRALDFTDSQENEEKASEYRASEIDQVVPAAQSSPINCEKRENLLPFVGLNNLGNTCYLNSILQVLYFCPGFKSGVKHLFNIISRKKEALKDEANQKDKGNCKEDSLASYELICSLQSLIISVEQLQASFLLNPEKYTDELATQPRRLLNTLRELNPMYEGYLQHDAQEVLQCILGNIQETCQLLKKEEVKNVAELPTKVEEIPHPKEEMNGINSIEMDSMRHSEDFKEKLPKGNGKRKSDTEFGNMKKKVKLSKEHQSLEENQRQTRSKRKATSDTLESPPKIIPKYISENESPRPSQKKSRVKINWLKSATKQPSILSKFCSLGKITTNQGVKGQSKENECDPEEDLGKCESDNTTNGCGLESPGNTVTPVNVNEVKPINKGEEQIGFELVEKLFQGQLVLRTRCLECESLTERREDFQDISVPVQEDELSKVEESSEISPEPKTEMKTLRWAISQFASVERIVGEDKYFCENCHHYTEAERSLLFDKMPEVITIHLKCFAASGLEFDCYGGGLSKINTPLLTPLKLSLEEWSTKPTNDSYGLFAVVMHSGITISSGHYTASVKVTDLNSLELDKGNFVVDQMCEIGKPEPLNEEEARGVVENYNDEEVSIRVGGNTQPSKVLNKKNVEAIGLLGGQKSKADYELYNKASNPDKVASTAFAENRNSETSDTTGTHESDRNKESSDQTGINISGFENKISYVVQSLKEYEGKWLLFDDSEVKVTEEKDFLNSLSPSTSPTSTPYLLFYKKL

CCOC(=O)C(C)Oc1cccc2c(=O)n(CC(=O)Nc3ccc4c(c3)OCCO4)ccc12 (configuration not stated)
-3.9%: viability change [3]
inactive: Potency [1] | outcome [2] | Potency [3] | outcome [4] | Potency [5] | Potency [6] | Potency [7]

O=c1c(O)c(-c2ccc(O)cc2O)oc2cc(O)cc(O)c12
inactive: Potency [1] | Potency [8] | outcome [2] | activation [9] 0.938% | Potency [3] | outcome [4] | Potency [10] | Potency [6] | Potency [7] | outcome [11] | outcome [12] | activation [13] -17.5%
-13.4%: viability change [3]

Cc1c(OCC(F)(F)F)ccnc1CS(=O)c1nc2ccccc2[nH]1 (configuration not stated)
inactive: Potency [1] | outcome [14] | Potency [8] | activation [9] 4.38% | outcome [4] | Potency [10] | outcome [15] | Potency [5] | Potency [6]

NCCCCNCCCN
3.72%: viability change [3]
inactive: Potency [1] | Potency [8] | activation [9] -0.0625% | Potency [3] | outcome [4] | Potency [10] | outcome [15] | Potency [5] | Potency [6] | Potency [16] | Potency [7] | outcome [11]

O=C(c1ccccc1)c1ccc2n1CCC2C(=O)O (configuration not stated)
inactive: Potency [1] | Potency [8] | outcome [2] | Potency [3] | outcome [4] | Potency [10] | outcome [15] | Potency [5] | Potency [6] | Potency [16] | Potency [7]
0.0927%: viability change [3]

O=c1ccc2ccc(O)c(O)c2o1
21%: viability change [3]
inactive: Potency [1] | Potency [8] | activation [9] -0.188% | Potency [3] | outcome [4] | Potency [6] | Potency [16] | Potency [7]

COc1cc2c(cc1OC)C1CC(=O)C(CC(C)C)CN1CC2 (configuration not stated)
inactive: Potency [1] | outcome [14] | Potency [3] | outcome [4] | outcome [15] | Potency [5] | Potency [6] | Potency [16] | Potency [7]
-5.87%: viability change [3]

Oc1ccc(-c2nc(-c3ccc(F)cc3)c(-c3ccncc3)[nH]2)cc1
inactive: Potency [1] | Potency [8] | activation [9] -3.81% | outcome [4] | Potency [10] | outcome [15] | Potency [5] | Potency [6] | Potency [7]

C[C@@H](N)C1CCC(C(=O)Nc2ccncc2)CC1 (some centres not stated)
inactive: Potency [1] | Potency [8] | activation [9] 1.06% | Potency [3] | outcome [4] | Potency [10] | outcome [15] | Potency [5] | Potency [6] | Potency [16] | Potency [7]
2.27%: viability change [3]

Cc1c(C(=O)NN2CCCCC2)nn(-c2ccc(Cl)cc2Cl)c1-c1ccc(Cl)cc1
inactive: outcome [14]

Nc1cccc2c1CN(C1CCC(=O)NC1=O)C2=O (configuration not stated)
inactive: outcome [14]

CC1(C)C(=O)N(CCN2CCC(C(=O)c3ccc(F)cc3)CC2)c2ccccc21
active: Potency [1] 4.47 µM
inactive: Potency [8] | activation [9] 3.12% | outcome [4] | Potency [10] | outcome [15] | Potency [5] | Potency [6] | Potency [16]

O=C1c2c(O)cc(O)cc2OC(c2ccc(O)c(O)c2)C1O (configuration not stated)
inactive: Potency [1] | Potency [8] | outcome [2] | activation [9] 0% | Potency [3] | outcome [4] | Potency [10] | Potency [6] | Potency [16] | Potency [7] | outcome [11]
-0.133%: viability change [3]

O=C(CCc1ccc(O)cc1)c1c(O)cc(O)cc1O
-1.1%: viability change [3]
inactive: Potency [1] | Potency [8] | activation [9] 1.75% | Potency [3] | outcome [4] | Potency [10] | outcome [15] | Potency [5] | Potency [6] | Potency [7] | outcome [11]

OC(CN1CCN(c2cccc(Cl)c2)CC1)C(c1ccccc1)c1ccccc1 (configuration not stated)
1.98%: viability change [3]
inactive: Potency [1] | Potency [8] | outcome [2] | activation [9] 2.44% | Potency [3] | outcome [4] | outcome [15] | Potency [5] | Potency [6] | Potency [16] | Potency [7] | outcome [11]

Cc1cccc(C#Cc2ccccc2)n1
active: Potency [8] 8.2 µM
inactive: Potency [1] | activation [9] -5.31% | Potency [3] | outcome [4] | Potency [10] | outcome [15] | Potency [16] | Potency [7] | outcome [11]
2%: viability change [3]

Nc1nc(OCc2ccccc2)c2[nH]cnc2n1
inactive: Potency [1] | outcome [2] | activation [9] -2.94% | Potency [3] | outcome [4] | Potency [10] | outcome [15] | Potency [5] | Potency [6] | Potency [16] | Potency [7]
10.1%: viability change [3]

CCCCCCCCCCCCCCCCCCCCCCO
inactive: outcome [14] | Potency [16]

Cc1cc(C2CCCCC2)n(O)c(=O)c1
inactive: outcome [14]

CCCCN(CCCC)CCC(O)c1cc2c(Cl)cc(Cl)cc2c2cc(C(F)(F)F)ccc12 (configuration not stated)
inactive: outcome [14]

CCCCc1ccc2nc(NC(=O)OC)[nH]c2c1
inactive: outcome [14] | Potency [16]

CN1CCC(=C2c3ccccc3CCc3sccc32)CC1
inactive: outcome [14] | Potency [16]

COC(=O)C1=C(C)NC(C)=C(C(=O)OCCCN2CCC(c3ccccc3)(c3ccccc3)CC2)C1c1cccc([N+](=O)[O-])c1 (configuration not stated)
inactive: outcome [14]

O=C(CS(=O)Cc1ccco1)NCC=CCOc1cc(CN2CCCCC2)ccn1 (configuration not stated)
inactive: outcome [14]

Cc1nc(Nc2ncc(C(=O)Nc3c(C)cccc3Cl)s2)cc(N2CCN(CCO)CC2)n1
inactive: outcome [14]
